Among all 5,500 compounds or so, about 2,000 (36%) were called active. Roughly 18% stayed inconclusive and do not appear here. No stated cut-off is given here; in the data, active means normalized growth mostly below about 0.91 (no sharp cut-off); inconclusive means no clear call, values can overlap the other calls; inactive means mostly above about 0.92. The list shows a part of the results.
Assay: chemical genetic growth profiling, strain panel (AID 1159580);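 further: tested at 20 µM; growth read once vehicle control cultures reached saturation at 30 °C; 1 = growth at the plate median or of vehicle wells; lower values mean less growth of the strain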
Conditions: S. cerevisiae deletion strains, growth OD

Measured: normalized growth

COc1ccc2nc3ccccc3c(N)c2c1
active: locus YAR019C, strain CDC15, active compounds read low 0.6 | locus YBL105C, strain PKC1, active compounds read low 0.592 | locus YBR135W, strain CKS1, active compounds read low 0.722 | locus YBR136W, strain MEC1, active compounds read low 0.657 | locus YBR160W, strain CDC28, active compounds read low 0.661 | locus YDL017W, strain CDC7, active compounds read low 0.636 | locus YDL028C, strain MPS1, active compounds read low 0.679 | locus YDL108W, strain KIN28, active compounds read low 0.737 | locus YDL214C, strain PRR2, active compounds read low 0.203 | locus YDR052C, strain DBF4, active compounds read low 0.701 | locus YDR054C, strain cdc34, active compounds read low 0.625 | locus YDR477W, strain SNF1, active compounds read low 0.198 | locus YER123W, strain YCK3, active compounds read low 0.195 | locus YER133W, strain GLC7, active compounds read low 0.215 | locus YFL029C, strain CAK1, active compounds read low 0.579 | locus YFR003C, strain YPI1, active compounds read low 0.652 | locus YFR019W, strain FAB1, active compounds read low 0.208 | locus YGR040W, strain KSS1, active compounds read low 0.21 | locus YGR052W, strain FMP48, active compounds read low 0.235 | locus YGR092W, strain DBF2, active compounds read low 0.227 | locus YHR030C, strain SLT2, active compounds read low 0.188 | locus YHR079C, strain IRE1, active compounds read low 0.206 | locus YHR082C, strain KSP1, active compounds read low 0.27 | locus YHR205W, strain SCH9, active compounds read low 0.151 | locus YIL147C, strain SLN1, active compounds read low 0.63 | locus YJL095W, strain BCK1, active compounds read low 0.227 | locus YJL157C, strain FAR1, active compounds read low 0.176 | locus YJR016C, strain ILV3, active compounds read low 0.699 | locus YJR066W, strain TOR1 (second series), active compounds read low 0.246 | locus YJR066W, strain TOR1, active compounds read low 0.233 | locus YKL048C, strain ELM1, active compounds read low 0.264 | locus YKL067W, strain YNK1, active compounds read low 0.19 | locus YKL101W, strain HSL1, active compounds read low 0.193 | locus YKL193C, strain SDS22, active compounds read low 0.659 | locus YKL203C, strain TOR2, active compounds read low 0.204 | locus YLR113W, strain HOG1, active compounds read low 0.257 | locus YLR133W, strain CKI1, active compounds read low 0.199 | locus YLR403W, strain SFP1, active compounds read low 0.11 | locus YML070W, strain DAK1, active compounds read low 0.207 | locus YMR001C, strain CDC5, active compounds read low 0.667 | locus YMR205C, strain PFK2 (second series), active compounds read low 0.258 | locus YMR277W, strain FCP1, active compounds read low 0.648 | locus YNL006W, strain LST8, active compounds read low 0.611 | locus YNL020C, strain ARK1, active compounds read low 0.196 | locus YNL161W, strain CBK1, active compounds read low 0.525 | locus YNL183C, strain NPR1, active compounds read low 0.283 | locus YNL207W, strain RIO2, active compounds read low 0.645 | locus YNL222W, strain SSU72, active compounds read low 0.638 | locus YNL307C, strain MCK1 (second series), active compounds read low 0.202 | locus YOL078W, strain AVO1, active compounds read low 0.689 | locus YOL136C, strain PFK27, active compounds read low 0.205 | locus YOR061W, strain CKA2, active compounds read low 0.186 | locus YOR119C, strain RIO1, active compounds read low 0.221 | locus YOR231W, strain MKK1, active compounds read low 0.225 | locus YOR329C, strain SCD5, active compounds read low 0.607 | locus YPL031C, strain PHO85, active compounds read low 0.214 | locus YPL153C, strain RAD53, active compounds read low 0.216 | locus YPL204W, strain HRR25, active compounds read low 0.198 | locus YPL209C, strain IPL1, active compounds read low 0.624 | locus YPL256C, strain CLN2, active compounds read low 0.252 | locus YPR025C, strain CCL1, active compounds read low 0.637 | locus YPR106W, strain ISR1, active compounds read low 0.679 | strain NNK1, active compounds read low 0.537 | strain TSCII, active compounds read low 0.58
inactive: locus YPR111W, strain DBF20, active compounds read low 1
